# Article PMC11006913
# Residue numbers refer to the chain shown, from its start.
# Assays:
# Assay in all cases: PBM; 200 nM protein, PBS
# Conditions in all cases: dsDNA, one strand shown
# SIX6 [1] = target: T1, SIX6 (Homo sapiens, UniProt O95475 114-200, L167I)
# T1 sequence: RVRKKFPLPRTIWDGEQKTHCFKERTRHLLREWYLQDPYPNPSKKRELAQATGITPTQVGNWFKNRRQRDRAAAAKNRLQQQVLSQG
# SIX6 [2] = target: T2, SIX6 (Homo sapiens, UniProt O95475 114-200, L143V)
# T2 sequence: T1 sequence with L30V, I54L
# SIX6 [3] = target: T3, SIX6 (Homo sapiens, UniProt O95475 114-200, H141N)
# T3 sequence: T1 sequence with H28N, I54L
# SIX6 [4] = target: T4, SIX6 (Homo sapiens, UniProt O95475 114-200, T165P)
# T4 sequence: T1 sequence with T52P, I54L
# SIX6 [5] = target: T5, SIX6 (Homo sapiens, UniProt O95475 114-200, L167M)
# T5 sequence: T1 sequence with I54M
# SIX6 [6] = target: T6, SIX6 (Homo sapiens, UniProt O95475 114-200, L143M)
# T6 sequence: T1 sequence with L30M, I54L
# SIX6 [7] = target: T7, SIX6 (Homo sapiens, UniProt O95475 114-200, L143I)
# T7 sequence: T1 sequence with L30I, I54L
# SIX6 [8] = target: T8, SIX6 (Homo sapiens, UniProt O95475 114-200, T165G)
# T8 sequence: T1 sequence with T52G, I54L
# SIX6 [9] = target: T9, SIX6 (Homo sapiens, UniProt O95475 114-200, T139Q)
# T9 sequence: T1 sequence with T26Q, I54L
# SIX6 [10] = target: T10, SIX6 (Homo sapiens, UniProt O95475 114-200, T165A)
# T10 sequence: T1 sequence with T52A, I54L
# SIX6 [11] = target: T11, SIX6 (Homo sapiens, UniProt O95475 114-200, L167V)
# T11 sequence: T1 sequence with I54V
# SIX6 [12] = target: T12, SIX6 (Homo sapiens, UniProt O95475 114-200)
# T12 sequence: T1 sequence with I54L
# SIX6 [13] = target: T13, SIX6 (Homo sapiens, UniProt O95475 114-200, T165I)
# T13 sequence: T1 sequence with T52I, I54L
Sequence,binding signal (SIX6 [1]),binding signal (SIX6 [2]),binding signal (SIX6 [3]),binding signal (SIX6 [4]),binding signal (SIX6 [5]),binding signal (SIX6 [6]),binding signal (SIX6 [7]),binding signal (SIX6 [8]),binding signal (SIX6 [9]),binding signal (SIX6 [10]),binding signal (SIX6 [11]),binding signal (SIX6 [12]),binding signal (SIX6 [13])
GTGATACA,"11.4 upbm affinity estimate (log intensity, higher = more binding, comparable within an allelic series)","10.4 upbm affinity estimate (log intensity, higher = more binding, comparable within an allelic series)","11.4 upbm affinity estimate (log intensity, higher = more binding, comparable within an allelic series)","9.76 upbm affinity estimate (log intensity, higher = more binding, comparable within an allelic series)","10.8 upbm affinity estimate (log intensity, higher = more binding, comparable within an allelic series)","11.2 upbm affinity estimate (log intensity, higher = more binding, comparable within an allelic series)","10.4 upbm affinity estimate (log intensity, higher = more binding, comparable within an allelic series)","11.3 upbm affinity estimate (log intensity, higher = more binding, comparable within an allelic series)","11.3 upbm affinity estimate (log intensity, higher = more binding, comparable within an allelic series)","11.3 upbm affinity estimate (log intensity, higher = more binding, comparable within an allelic series)","11.1 upbm affinity estimate (log intensity, higher = more binding, comparable within an allelic series)","11 upbm affinity estimate (log intensity, higher = more binding, comparable within an allelic series)","11.2 upbm affinity estimate (log intensity, higher = more binding, comparable within an allelic series)"
AGGATATC,"11.1 upbm affinity estimate (log intensity, higher = more binding, comparable within an allelic series)","10.2 upbm affinity estimate (log intensity, higher = more binding, comparable within an allelic series)","11.1 upbm affinity estimate (log intensity, higher = more binding, comparable within an allelic series)","9.73 upbm affinity estimate (log intensity, higher = more binding, comparable within an allelic series)","10.7 upbm affinity estimate (log intensity, higher = more binding, comparable within an allelic series)","10.9 upbm affinity estimate (log intensity, higher = more binding, comparable within an allelic series)","10.3 upbm affinity estimate (log intensity, higher = more binding, comparable within an allelic series)","11.2 upbm affinity estimate (log intensity, higher = more binding, comparable within an allelic series)","11.1 upbm affinity estimate (log intensity, higher = more binding, comparable within an allelic series)","11.1 upbm affinity estimate (log intensity, higher = more binding, comparable within an allelic series)","10.9 upbm affinity estimate (log intensity, higher = more binding, comparable within an allelic series)","10.9 upbm affinity estimate (log intensity, higher = more binding, comparable within an allelic series)","10.9 upbm affinity estimate (log intensity, higher = more binding, comparable within an allelic series)"
CCATATAC,"10.3 upbm affinity estimate (log intensity, higher = more binding, comparable within an allelic series)","10.1 upbm affinity estimate (log intensity, higher = more binding, comparable within an allelic series)","10.3 upbm affinity estimate (log intensity, higher = more binding, comparable within an allelic series)","9.82 upbm affinity estimate (log intensity, higher = more binding, comparable within an allelic series)","10.3 upbm affinity estimate (log intensity, higher = more binding, comparable within an allelic series)","10.4 upbm affinity estimate (log intensity, higher = more binding, comparable within an allelic series)","10.1 upbm affinity estimate (log intensity, higher = more binding, comparable within an allelic series)","10.4 upbm affinity estimate (log intensity, higher = more binding, comparable within an allelic series)","10.5 upbm affinity estimate (log intensity, higher = more binding, comparable within an allelic series)","10.3 upbm affinity estimate (log intensity, higher = more binding, comparable within an allelic series)","10.2 upbm affinity estimate (log intensity, higher = more binding, comparable within an allelic series)","10.4 upbm affinity estimate (log intensity, higher = more binding, comparable within an allelic series)","10.3 upbm affinity estimate (log intensity, higher = more binding, comparable within an allelic series)"
CGCACTCC,"8.92 upbm affinity estimate (log intensity, higher = more binding, comparable within an allelic series)","8.98 upbm affinity estimate (log intensity, higher = more binding, comparable within an allelic series)","8.96 upbm affinity estimate (log intensity, higher = more binding, comparable within an allelic series)","9.15 upbm affinity estimate (log intensity, higher = more binding, comparable within an allelic series)","8.96 upbm affinity estimate (log intensity, higher = more binding, comparable within an allelic series)","8.9 upbm affinity estimate (log intensity, higher = more binding, comparable within an allelic series)","9.01 upbm affinity estimate (log intensity, higher = more binding, comparable within an allelic series)","9.09 upbm affinity estimate (log intensity, higher = more binding, comparable within an allelic series)","9 upbm affinity estimate (log intensity, higher = more binding, comparable within an allelic series)","9.06 upbm affinity estimate (log intensity, higher = more binding, comparable within an allelic series)","8.95 upbm affinity estimate (log intensity, higher = more binding, comparable within an allelic series)","9.04 upbm affinity estimate (log intensity, higher = more binding, comparable within an allelic series)","8.97 upbm affinity estimate (log intensity, higher = more binding, comparable within an allelic series)"
AGTGATAC,"11.6 upbm affinity estimate (log intensity, higher = more binding, comparable within an allelic series)","10.5 upbm affinity estimate (log intensity, higher = more binding, comparable within an allelic series)","11.5 upbm affinity estimate (log intensity, higher = more binding, comparable within an allelic series)","9.81 upbm affinity estimate (log intensity, higher = more binding, comparable within an allelic series)","10.9 upbm affinity estimate (log intensity, higher = more binding, comparable within an allelic series)","11.2 upbm affinity estimate (log intensity, higher = more binding, comparable within an allelic series)","10.5 upbm affinity estimate (log intensity, higher = more binding, comparable within an allelic series)","11.6 upbm affinity estimate (log intensity, higher = more binding, comparable within an allelic series)","11.5 upbm affinity estimate (log intensity, higher = more binding, comparable within an allelic series)","11.5 upbm affinity estimate (log intensity, higher = more binding, comparable within an allelic series)","11.4 upbm affinity estimate (log intensity, higher = more binding, comparable within an allelic series)","11.2 upbm affinity estimate (log intensity, higher = more binding, comparable within an allelic series)","11.4 upbm affinity estimate (log intensity, higher = more binding, comparable within an allelic series)"
